Hits are enriched below; roughly 4.3% of the tested compounds scored in any of these assays.
Wnt bcat act: activators of Wnt/beta-catenin signaling; activation, % at 9.35 µM; actives 1.2% (n = 300,000); Wnt/beta-catenin reporter cell assay, activator, plate reader; in the data active = activation above about 30%, passing the limit was not always enough; inconclusive = no clear call, values can overlap the other calls;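 also: 0% = neutral control wells and 100% = positive control wells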
MITF TRPM1 HTS: increases MITF-driven TRPM1 promoter luciferase signal; activation, % at 12.5 µM; AID 588334; actives 0.75% (n = 300,000); SK-MEL-5 TRPM1-promoter luciferase, 24 h; % of positive control, neutral wells = 0;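 active = mean activation of at least 80% with every replicate also reaching 80%; inconclusive = mean reaches 80% but some replicate falls short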;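 also: 0% = neutral control wells and 100% = parthenolide positive control wells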
esBAF inh: SWI/SNF esBAF complex inhibition; mouse ES cells, Bmi1-luciferase knock-in reporter, 24 h; 100% = twice the neutral-well signal; reporter increase, % at 12.5 µM; actives 2% (n = 350,000); AID 602393; in the data active = activation above about 40%; inconclusive = no clear call, values can overlap the other calls;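 also: 0% = median of the plate's neutral control wells and 100% = double that signal; a rise in the Bmi1 reporter signal indicates esBAF inhibition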
HSF-1 act: increases HSF-1 driven luciferase reporter signal. actives 1.7% (n = 300,000). activation, % at 9 µM. NIH3T3-HGL HSF-1 luciferase reporter, MG132, 8 h; 100% = twice DMSO control signal. AID 504408;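 active = mean replicate activation of at least 50% with a set share of replicates each reaching 50%; inconclusive = only one of those two conditions met; inactive = mean below 50% and too few replicates reaching it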;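 also: 0% = median of the neutral control wells and 100% = twice that signal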
SMARCA2 activ: increases SMARCA2 function in MMTV reporter cells. MG213 cells, MMTV-luciferase reporter, dexamethasone, overnight. activation, % at 9.1 µM. actives 1% (n = 370,000). AID 652017; in the data active = activation above about 7.8%;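 also: 0% = vehicle wells and 100% = reference activator wells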
HSF1 inhib: HSF1 inhibition | activity change, negative = inhibition, % at 7.5 µM (by protocol) | actives 0.77% (n = 300,000) | AID 2098 | NIH3T3-HGL HSE-luciferase, MG132-induced, luminescence 8 h; stronger effect = lower value;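 active = more than half of replicate wells show activity change below -50%, luminescence cut by over half; inconclusive = some wells, but at most half, below -50%; inactive = no replicate well below -50%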;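 also: luciferase reports HSF-1 transcriptional activity via heat shock element; 0% = median of DMSO wells and -100% = zero luminescence signal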
The depositor's hits bear a star; ? = inconclusive; / = not tested or not shown.

SMILES | Wnt bcat act | MITF TRPM1 HTS | esBAF inh | HSF-1 act | SMARCA2 activ | HSF1 inhib
O=C(C[C@H]1C[C@@H]2c3cc(NC(=O)C4CCOCC4)ccc3O[C@@H]2[C@H](CO)O1)NCc1ccccc1F | / | / | -1.9 | / | / | /
O=C1CCN(Cc2ccccc2)CCN1CCOc1ccccc1 | 12.7 | 85.0* | 9.8 | -3.3 | 2.8 | 1.6
O=C(C=NNc1ccccc1)c1ccccc1 | 58.2* | 52.1 | -45.1 | / | 6.7 | /
Cc1ccc(S(=O)(=O)Nc2ccc3c(c2)C(=O)N([C@H](C)CO)C[C@H](C)[C@H](CN(C)S(=O)(=O)c2ccc(F)cc2)OCCCC[C@H](C)O3)cc1 | / | / | 7.4 | / | / | /
Cn1c(=NC(=O)C2CCCCC2)sc2cc([N+](=O)[O-])ccc21 | 1.0 | 4.7 | / | 15.2 | -0.7 | 12.3
O=C(Nc1cccnc1)c1ccc(-c2ccccc2)cc1 | -3.6 | 65.2 | 93.0* | 65.7* | 3.9 | 27.7
C[C@H](CO)N1C[C@H](C)[C@@H](CN(C)S(=O)(=O)c2ccc(F)cc2)Oc2ccc(NC(=O)C3CC3)cc2CC1=O | / | / | 1.4 | / | / | /
COc1ccc(CNC(=O)c2sc(=S)n(-c3ccccc3)c2N)cc1 | -4.1 | / | / | -72.6 | -2.7 | -67.4*
C[C@@H]1CN([C@H](C)CO)S(=O)(=O)c2ccc(-c3ccc(C#N)cc3)cc2O[C@H]1CN(C)C(=O)CN(C)C | / | / | 1.7 | / | / | /
COc1cccc(-c2nc3ccc(C(=O)NC(C)Cc4cccnc4)cc3o2)c1 (centres undefined) | 23.3 | 39.6 | 54.3* | 21.2 | 2.7 | 19.0
COC(=O)c1ccc(/C=C(\C#N)c2nc3ccccc3s2)cc1 | / | 3.0 | / | 22.4 | 2.0 | 9.9
Cc1nnc(NC(=O)c2ccc3ccccc3n2)s1 | 13.2 | 49.0 | 42.5* | 30.9 | 2.5 | 15.0
CC(=O)Nc1ccc(-c2csc(Nc3cccc(C)n3)n2)cc1 | 47.7* | 87.0* | / | 16.0 | -1.6 | 17.2
CCCCc1ccc(NC(=O)C2CCCC2)cc1 | 0.5 | / | / | 32.4 | 7.8* | 27.4
C[C@@H]1CN([C@H](C)CO)C(=O)c2cc(-c3cncnc3)cnc2O[C@H]1CN(C)C(=O)c1cccc(F)c1 | / | / | -0.9 | / | / | /
CC1CCN(CC(=O)Nc2ccc(S(=O)(=O)N3CCC(C)CC3)cc2)CC1 | -1.8 | 7.8 | 5.7 | 25.7 | -2.7 | -3.6
O=C1c2ccccc2C(=O)N1CCC1=CCCCC1 | / | 31.1 | 54.2* | 13.3 | 2.6 | 27.2
Cc1ccc(NC(=O)c2ccc3[nH]c(=O)c(=O)[nH]c3c2)nc1 | 4.8 | 13.0 | 13.9 | -16.6 | -5.9 | -4.0
Cc1ccc(NC(=O)c2sccc2C)nc1 | 51.9* | 23.4 | -15.9 | 29.7 | 2.5 | 14.6
C/C(=N\O)c1ccc2c3c([nH]c2c1)CCCC3 | / | 3.1 | / | 93.0* | 4.4 | 60.7
O=C(C[C@H]1CC[C@@H]2[C@H](COC[C@H](O)CN2S(=O)(=O)c2ccc(Cl)cc2)O1)NCCN1CCCC1 | / | / | -2.3 | / | / | /
C[C@H](CO)N1C[C@H](C)[C@@H](CN(C)S(=O)(=O)CC(F)(F)F)OCc2ccccc2-c2c(n(C)c3ccccc23)C1=O | / | / | -6.2 | / | / | /
O=[N+]([O-])c1cccc(COc2ccc(CN3CCOCC3)cc2)c1 | 9.4 | 111.5* | -17.0 | / | 3.4 | /
O=C(C[C@@H]1C=C[C@H](NS(=O)(=O)c2cccc(F)c2)[C@@H](CO)O1)N1CCCCC1 | / | / | -8.8 | / | / | /
C[C@H](O)C#Cc1ccc2c(c1)O[C@@H](CN(C)C(=O)CN(C)C)[C@@H](C)CN([C@@H](C)CO)S2(=O)=O | / | / | 0.9 | / | / | /
SMILES | Wnt bcat act | MITF TRPM1 HTS | esBAF inh | HSF-1 act | SMARCA2 activ | HSF1 inhib
Nc1ccc(C(=O)OCc2nc3cc4ccccc4cc3[nH]2)cc1 | 1.1 | 8.8 | / | 11.9 | -0.2 | -3.7
C[C@H](CO)N1C[C@H](C)[C@H](CN(C)C(=O)Nc2cc(F)ccc2F)Oc2ncc(-c3cccc(F)c3)cc2C1=O | / | / | -5.4 | / | / | /
S=C(NCc1ccccc1)Nc1ccc2ccccc2c1 | 21.5 | 59.8 | 80.5* | / | 2.0 | /
Cc1cccc(C(=O)O/N=C(\N)c2ccc(Br)cc2)c1 | / | 21.4 | / | 38.4 | 2.0 | 21.1
COC(=O)C1=C(C)NC(C)=C(C(=O)OC)C1c1ccc(-c2cccc(Cl)c2Cl)o1 | -10.1 | -21.2 | -8.5 | 53.2* | -2.4 | 22.1
C#CCN1C(=O)S/C(=C/c2cc(C)n(CC)c2C)C1=O | / | 66.7 | / | 58.0* | 7.0 | 7.5
COc1ccc(-c2cc(-c3ccc(Cl)cc3)n[nH]2)c(O)c1 | 41.1* | 121.9* | / | 93.7* | 1.2 | 62.4
NC(=O)c1nsc(C(=O)N(c2ccc(F)cc2)C(C(=O)NCC2CCCO2)c2c[nH]c3ccccc23)c1N (centres undefined) | 2.1 | -2.8 | -1.6 | 8.9 | 0.6 | 1.2
CCC(=O)N1CCCCN2[C@H](CO)[C@H](c3ccc(C#Cc4cccnc4)cc3)[C@H]2C1 | / | / | -3.4 | / | / | /
O=C(C[C@H]1CC[C@H]2[C@@H](COC[C@@H](O)CN2C(=O)c2cccnc2)O1)Nc1ccc(-c2ccccc2)cc1 | / | / | 7.6 | / | / | /
C[C@@H]1CN([C@H](C)CO)C(=O)c2cc(NS(C)(=O)=O)ccc2O[C@@H]1CN(C)C(=O)Nc1ccc(C(F)(F)F)cc1 | / | / | -1.2 | / | / | /
CO[C@@H]1CN(C)C(=O)c2ccc(NC(=O)NC3CCCCC3)cc2OC[C@@H](C)N(CC2CC2)C[C@H]1C | / | / | -2.6 | / | / | /
Oc1ccc(C=Nc2ccccc2-c2nc3ccccc3[nH]2)c(O)c1 | 25.8 | 54.7 | / | 37.2 | 3.5 | 6.9
C=CCSc1n[nH]c(-c2ccc(OC)cc2)n1 | / | 101.5* | 53.5* | 27.5 | 3.7 | 8.9
COc1ccc(/C=N/NC(=O)c2ccoc2C)cc1COc1c(C)cccc1C | 16.3 | / | 50.0* | ? | -1.4 | 46.3
COc1ccc(-c2cc(-c3cc(OC)ccc3O)[nH]n2)cc1 | / | / | 53.6* | 0.5 | 0.2 | 1.4
N/C(=N\OC(=O)c1cccnc1)c1ccccc1Cl | 8.6 | 16.9 | 74.0* | 0.4 | 2.7 | 9.1
O=C(NCC[C@@H]1CC[C@H](NS(=O)(=O)Cc2ccccc2)[C@H](CO)O1)C1CC1 | / | / | 1.2 | / | / | /
COc1ccc(S(=O)(=O)Nc2ccc3c(c2)C(=O)N([C@H](C)CO)C[C@@H](C)[C@H](CN(C)C(=O)Nc2cccc4ccccc24)OCCCC[C@@H](C)O3)cc1 | / | / | 6.7 | / | / | /
C[C@@H]1CN([C@H](C)CO)C(=O)Cc2cc(N(C)C)ccc2O[C@H]1CN(C)Cc1ccc(-c2ccccc2)cc1 | / | / | -0.9 | / | / | /
COCCn1c(C)cc(C(=O)COC(=O)c2cccc(O)c2)c1C | -13.0 | -42.7 | -69.0 | -81.0 | -8.6 | -78.9*
CC(=O)Nc1ccc(SCc2ncc(-c3ccccc3)o2)cc1 | 9.0 | 75.9 | 55.2* | 35.9 | 3.7 | 26.1
C[C@H](CO)N1C[C@H](C)[C@H](CN(C)C(=O)CN2CCOCC2)Oc2ncc(C3=CCCCC3)cc2C1=O | / | / | -1.9 | / | / | /
O=C(c1ccc2ccccc2c1)N1CCc2ccccc21 | -1.2 | 46.6 | 64.4* | 40.9 | 3.0 | 24.5
C[C@H]1CN([C@@H](C)CO)C(=O)Cc2cc(NC(=O)CCCCCC(=O)Nc3ccccc3N)ccc2O[C@H]1CN(C)Cc1ccncc1 | / | / | -3.5 | / | / | /
CCOC(=O)Cc1csc(NC(=O)c2cc3ccccc3o2)n1 | 4.5 | 36.6 | / | 2.3 | 2.9 | 6.6
